Experimental data reported in PubChem BioAssay (NCI).
This is part of a sample that, as a whole, favours compounds with a hit. Of some 83,000 tested, about 20% had one in any assay.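 Cell lines were cultured in 96-well plates, exposed to a single compound concentration, and assessed for percent growth 48 hours later.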 Values without a mark were called inactive. Calls of active or inactive are those of the source. How the source made its calls: active means growth percent below 10; inactive means the rest.

Each molecule was assayed on SF-295 CNS (assay: NCI-60 one-dose screen, 48 h (100 = growth as untreated, 0 = no growth, -100 = all killed)). Conditions: 10 µM unless noted.

SMILES | growth
COc1cc(NC(=O)CSc2nc3ccc(Cl)cc3c(=O)n2-c2ccc(F)cc2)cc(OC)c1OC | 80%
Cc1ccc(C(=O)Nc2ccc(CN3CCN(C)CC3)c(C(F)(F)F)c2)cc1C#Cc1cnc(N)c2ccc(F)cc12 | -76.9% (active)
FC(F)(F)c1cccc(-c2[nH]ncc2-c2nnnn2-c2ccccc2)c1 | 56.7%
COc1cc(CCNc2cnc3cc(N)cc(N)c3n2)cc(OC)c1 | 116%
CCOC(=O)CNS(=O)(=O)CC(=O)c1ccccc1 | 118%
O=C(Nc1ccc(Cl)cn1)C1(c2ccccc2)CCCCC1 | 110%
Brc1c(-c2ccncc2)nc2n1CCS2 | 102%
O=C(Nc1cccc(Cn2c(=O)[nH]c3ccc(Oc4ncccn4)cc3c2=O)c1)c1ccc(Cl)cc1 | 39.4%
CC(=O)c1cc(Nc2cc(C)nc(N)n2)cc(C(C)=O)c1 | 114%
O=C(Nc1cccc(Cn2c(=O)[nH]c3ccc(Oc4ncccn4)cc3c2=O)c1)c1cc(Cl)cc(Cl)c1 | 64.6%
C=C1CCC2C3(C)COC(c4ccccc4)OC3CCC2(C)C1C/C=C1/C(=O)OCC1O (centres undefined) | 87.6%
CC(C)(C)OC(=O)N1C/C(=C\c2ccccc2)C(=O)/C(=C/c2ccccc2)C1 | 99.5%
Nc1cc(N)c2nc(-c3ccccc3)c(NCCc3ccc(Cl)c(Cl)c3)nc2c1 | -74.2% (active)
O=C(Nn1cnc2ccccc21)N1CCCC1 | 98.7%
O=C(Nc1cccc(Cn2c(=O)[nH]c3ccc(Oc4ncccn4)cc3c2=O)c1)c1cccc(F)c1 | 81.8%
O=C1NCCN1/N=C/c1c(Cl)nc2n1CCS2 | 111%
CC(=O)N1N=C(c2ccc(Cl)cc2)CC1c1cn(-c2ccccc2)nc1-c1ccc([N+](=O)[O-])cc1 (centres undefined) | 104%
CCCCCC(=C/c1ccccc1)/C=N/N=C(N)N | -64.3% (active)
COc1cc2oc(-c3ccc(NC(=O)c4ccccc4)cc3)cc(=O)c2c(OC)c1OC | 77.4%
N#Cc1c(N)nc(Nc2nc3ccccc3[nH]2)nc1-c1ccc(Cl)cc1 | 112%

SMILES | growth
COc1cc(N)c2nccc(C)c2c1OC | 116%
Cc1ccc(C(=O)NN)cc1 | 111%
COc1cc(OC)c2c(=O)cc(-c3ccccc3)oc2c1 | 93.8%
C/C=C(/C)C(=O)OC1C=C(CO)C(=O)C(OC(=O)/C(C)=C\C)C1C(C)C (centres undefined) | -54.3% (active)
Cc1nn(-c2ccccc2)c(N)c1N=C1NC(=O)/C(=C/c2ccc(Cl)cc2)S1 | 86.5%
COCC(=O)NNc1[nH]c(-c2ccc(OC)cc2)cc1C#N | 96%
Cc1ncc(C(=O)Nc2ccc(CN3CCN(C)CC3)c(C(F)(F)F)c2)cc1C#Cc1cnc(NC2CC2)c2ncccc12 | -91.8% (active)
CCCOC(=O)c1c(C)n(C)c2scc[n+]12 | 54.1%
Cc1ccc2c(O)c(O)cc(NC(C)CCCN)c2n1 (centres undefined) | 90.6%
CC(=O)N(N=O)c1ccc([N+](=O)[O-])cc1Cl | 66.9%
Cc1ccc2c(c1)C(=O)CCS2 | 108%
O=C(O)/C(Br)=C/c1c[nH]c2ccc(Br)cc12 | 102%
COc1ccc(-n2nnnc2-c2cn[nH]c2C(F)(F)F)cc1 | 88.3%
COc1ccc(C2C3(C#N)C(N)=NC(=C(C#N)C#N)C23C#N)cc1OC (centres undefined) | 108%
CCOC(=O)c1cc(-c2ccc(OC)cc2)[nH]c1NNC(=O)CCOC | 95.3%
O=C(NCCCl)Nc1nccnc1OCc1ccc(F)cc1 | 99.2%
CC1=C(C)C(=O)C(C(C)C2=C(C)C(=O)C(C)=C(C)C2=O)=C(C)C1=O | 128%
COc1cc(NC(C)CCCN)c2nccc(C)c2c1OC (centres undefined) | 115%
COc1cc2c(c(OC)c1OC)C(=O)CC(c1cccc(C(=O)Nc3cccc(Br)c3)c1)O2 (centres undefined) | 86.7%
